Assay [1] can be described thus: qHTS assay for small molecules that induce genotoxicity in human embryonic kidney cells expressing luciferase-tagged ATAD5 (AID 651632). Further: nearly all actives have a fitted effect of over 15% in size. The method, boiled down:
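Increased luciferase signal from ATAD5-tagged reporter cells indicates DNA-damage-driven ATAD5 induction. HEK293T cells are treated for 16 hr at 37C before detection with Amplite.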

The nature of assay [2]: qHTS assay for small molecule agonists of the p53 signaling pathway - cell viability (AID 651633; calls by dose curve;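 further: p53RE-bla HCT reporter cells with a stable beta-lactamase p53 reporter; series mostly up to about 83 µM; nearly all actives have a fitted effect of over 30% in size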). The essentials: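 p53RE-bla cells were treated with compound for 16 hours at 37 C. Cytotoxicity was then measured as CellTiter-Glo luminescence after 30 min at room temperature.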
For orientation: Quantitative high-throughput screening tests each substance at several concentrations.

Assay [3] in a line: qHTS assay for small molecules that induce genotoxicity in human embryonic kidney cells expressing luciferase-tagged ATAD5 - cell viability (AID 651634; calls by dose curve; further: nearly all actives have a fitted effect of over 25% in size). The method, boiled down: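 Cytotoxicity counterscreen in HEK293T cells bearing an ATAD5-luciferase reporter: live-cell protease activity measured by CellTiter-Fluor fluorescence after 15.5 hr compound exposure.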
A short description of assay [4]: qHTS assay for small molecule disruptors of the mitochondrial membrane potential - cell viability (AID 720634; calls by dose curve;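 further: human HepG2 liver cancer cells; series mostly up to about 83 µM; nearly all actives have a fitted effect of over 20% in size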). The essentials:
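After overnight attachment at 37 C, HepG2 cells received compound or DMSO vehicle for 1 hr. Viability is then taken from ATP-driven luminescence following a 30 min room-temperature CellTiter-Glo step.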

A short description of assay [5]: qHTS assay for small molecule disruptors of the mitochondrial membrane potential (AID 720635). Further: potency means the concentration at half of the fitted maximal effect. The method, boiled down: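 HepG2 cells exposed to compound 1 hr at 37C, then Mito-MPS dye 30 min. Ratio read of aggregate (540/590 nm) versus monomer (490/535 nm) fluorescence.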
Assay [6] is described as follows: qHTS assay to test for compound auto fluorescence at 590 nm (red) in HepG2 cells (AID 720674). The method, boiled down:
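Fluorescence at 590 nm emission following 540 nm excitation was recorded from HepG2 wells one hour after compound transfer, with DMSO-only wells as vehicle and Rose Bengal sodium equivalency as the scale.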

Assay [7] in a line: qHTS assay to test for compound auto fluorescence at 535 nm (green) in HepG2 cells (AID 720675).
Assay [8] is described as follows: qHTS assay to test for compound auto fluorescence at 460 nm (blue) in HEK293 cells (AID 720678). The method, boiled down:
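HEK293, 2,000 cells/well, 10% dialyzed FBS; attach 4-5 hr 37C; pin compound or DMSO; o/n 37C/5% CO2; fluorescence 405/460 nm; triamterene-equivalent units.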

Assay [9] is described as follows: qHTS assay to test for compound auto fluorescence at 590 nm (red) in HEK293 cells (AID 720679). The method, boiled down: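 Intensity at 540nm excitation and 590nm emission is reported as Rose Bengal sodium-equivalent autofluorescence. Measurements followed overnight exposure (37C, 5% CO2) of HEK293 cells, 2,000 per well, to 23 nL compound.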
Assay [10] is described as follows: qHTS assay for small molecule agonists of the p53 signaling pathway (AID 651631; calls by dose curve; further: nearly all actives have a fitted effect of over 15% in size). The essentials: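 We treat p53RE-bla HCT-116 cells with compounds for 16 h at 37 °C, add LiveBLAzer B/G FRET substrate for 2 h at room temperature, and measure fluorescence intensity.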

Structures are written as SMILES. Values joined by “and” are separate entries in the source; they are usually repeats but may differ in a detail not shown here. Identical values can stand only once. Inconclusive results are not listed. More than one record can exist for a structure, and the calls need not agree. Active and inactive are the calls of the source. Unless noted, the call rests on the fitted dose curve; in most records, active means well fitted curve in the direction sought with a large enough effect in the repeat runs; inconclusive means weak or mixed curves; inactive means no such curve, though single readings can be large; an effect the other way counts as inactive or inconclusive.

As to `O=C(O)c1ccccc1C(=O)O`, the outcome in assay [1], in assay [2], in [6], in [7] and in [8] was inactive. Further, the Potency result in assay [3], in [4] and in [5] was “inactive” throughout.

Turning to `CC(=O)OCCOC(C)=O`, the outcome in assay [1], in assay [2], in [6], in assay [7], in [8] and in assay [9] was inactive. For the same compound, the Potency result in [3] was “inactive”.

Turning to `CC(=O)Oc1ccc(C)cc1`, the compound was called inactive in assay [1], in [2], in assay [6], in assay [7] and in [9]. The Potency entry in assay [3], in [4] and in assay [5] was “inactive” in each case.

For the compound `O=C(O)Cn1c(=O)n(Cc2ccc(Br)cc2F)c(=O)c2ccc(Cl)cc21`, the compound was called inactive in assay [1], in [2], in [6], in [7] and in assay [8]. Moreover, the Potency result in assay [4] was “inactive”.

Regarding `COc1ccc(C)cc1N`, the compound was called inactive in assay [10], in assay [6], in [7], in assay [8] and in [9]. Also, the Potency result in [3], in [4] and in [5] was “inactive” in each case.

`OC1C(O)C(O)C(O)C(O)C1O` (configuration not stated): the call in [1], in [2], in [6], in assay [7] and in assay [9] was inactive. Besides, the Potency entry in assay [3] and in assay [4] was “inactive” each time.

`CC(O)CC(C)(C)O` (configuration not stated): the compound was classed as inactive in assay [1], in assay [6] and in assay [7]. Besides, the Potency result in assay [3], in assay [4] and in [5] was “inactive” in each case.

Turning to `CC(C)CCCCCCCOC(=O)CCCCC(=O)OCCCCCCCC(C)C`, the result in assay [1], in [2], in [6], in assay [7], in [8] and in assay [9] was inactive. The Potency entry in assay [3] and in assay [4] was “inactive” throughout.

Regarding `Nc1ccc(Cl)c(N)c1`, the result in assay [1], in assay [6], in assay [7] and in assay [8] was inactive. For the same compound, the Potency result in assay [3] and in [4] was “inactive” each time. Besides, in assay [5], the Potency is 68.8 µM (active).

Consider `O=C(O)c1ccc(C(=O)O)c(C(=O)O)c1`, for which the call in assay [1], in [2], in assay [6], in [7] and in assay [8] was inactive. Moreover, the Potency entry in assay [3], in assay [4] and in assay [5] was “inactive” in each case.

Regarding `Cc1ccc(S(=O)(=O)N=C=O)cc1`, the compound was classed as inactive in [1], in assay [2], in assay [6], in assay [7], in [8] and in assay [9]. The Potency result in [3], in assay [4] and in [5] was “inactive” each time.

As to `C=C(C)C(=O)OCC(C)C`, the compound was classed as inactive in assay [1], in assay [2], in assay [6], in assay [7] and in assay [8]. In addition, the Potency entry in assay [3], in assay [4] and in [5] was “inactive” in each case.

With `CC(CCl)OP(=O)(OC(C)CCl)OC(C)CCl` (configuration not stated), the result in [1], in assay [2], in assay [6], in assay [7] and in [9] was inactive. Further, the Potency result in [3], in assay [4] and in assay [5] was “inactive” throughout.

In the case of `NCCN1CCNCC1`, the compound was called inactive in assay [1], in assay [6], in [7], in assay [8] and in [9]. Further, the Potency entry in assay [3], in assay [4] and in assay [5] was “inactive” throughout.

For the compound `Clc1ccccn1`, the outcome in assay [1], in assay [6], in assay [7] and in assay [8] was inactive. Also, the Potency entry in assay [3], in [4] and in [5] was “inactive” in each case.

On to `C=Cc1ccc(C)cc1`, for which the call in [1], in [2], in assay [6], in assay [7] and in [9] was inactive. Further, the Potency entry in assay [3], in assay [4] and in assay [5] was “inactive” in each case.

Consider `CCOC(=O)c1ccc(N)cc1`, for which the result in assay [1], in [2], in assay [6], in assay [7], in assay [8] and in assay [9] was inactive. Besides, the Potency result in assay [3], in [4] and in assay [5] was “inactive” in each case.

For the compound `CN1C(=O)CC[C@H]1c1cccnc1`, the compound was classed as inactive in assay [1], in [2], in [6], in [7] and in assay [8]. The Potency result in [3], in assay [4] and in [5] was “inactive” in each case.

On to `CN(C)c1ccc(Cc2ccc(N(C)C)cc2)cc1`, for which the compound was called inactive in assay [1], in [2], in [6], in [7], in assay [8] and in assay [9]. Moreover, the Potency result in [3] and in [4] was “inactive” throughout. In [5], the Potency is 54.7 µM (active) and inactive.

As to `CC(=O)OC1CC(C)OC(C)O1` (configuration not stated), the compound was classed as inactive in assay [1], in assay [6], in assay [7] and in assay [8]. Further, the Potency entry in [3], in assay [4] and in [5] was “inactive” throughout.

Consider `Cc1ccc([N+](=O)[O-])cc1S(=O)(=O)O`, for which the result in [10], in assay [6], in assay [7] and in assay [8] was inactive. Further, the Potency result in [3], in [4] and in assay [5] was “inactive” each time.

Consider `COC(=O)c1cccnc1`, for which the compound was classed as inactive in assay [10], in assay [6], in assay [7] and in assay [9]. Further, the Potency result in assay [3], in assay [4] and in [5] was “inactive” throughout.

For the compound `O=C(O)c1cc2ccccc2cc1O`, the compound was classed as inactive in assay [1], in assay [6], in [7] and in assay [8]. The Potency entry in assay [3] and in assay [4] was “inactive” in each case. Also, in assay [5], the Potency was 54.1 µM (active) and 54.5 µM (active).

`CC(C)(C#N)c1cc(Cn2cncn2)cc(C(C)(C)C#N)c1`: the compound was classed as inactive in assay [1], in assay [6], in assay [7] and in assay [9]. Moreover, the Potency entry in assay [3] and in [4] was “inactive” throughout.

For the compound `COc1cc(OC)c(C(=O)CCCN2CCCC2)c(OC)c1`, the call in assay [1], in assay [6], in [7] and in [8] was inactive. The Potency result in assay [3] and in assay [4] was “inactive” each time.

Regarding `CC(C)CC(C)O` (configuration not stated), the Potency entry in [3], in assay [4] and in assay [5] was “inactive” in each case. In addition, the result in assay [6], in assay [7], in [8] and in assay [9] was inactive.

In the case of `O=C1CCCC1`, the result in assay [2], in assay [6], in assay [7] and in [8] was inactive. The Potency result in assay [3], in assay [4] and in assay [5] was “inactive” each time.

In the case of `O=C(O)CCCCCCCCC(=O)O`, the Potency entry in [3], in [4] and in assay [5] was “inactive” throughout. Besides, the call in assay [6], in assay [7] and in [9] was inactive.

The record behind these values is PubChem BioAssay (Tox21).
